From PMC7862700, “An all-to-all approach to the identification of sequence-specific readers for epigenetic DNA modifications on cytosine”

What was measured:
Experiment in all cases: DAPPL (digital affinity profiling via proximity ligation, sequencing); 10 mM Tris-HCl pH 7.5, 50 mM NaCl, 1 mM DTT, 4% glycerol, room temperature, 30 min; GST-TFs on glutathione beads, 16-mer random dsDNA library, 0.1% formaldehyde crosslink after washing; high values mean tight binding
Settings in all cases: protein: recombinant; tags: N-terminal GST; dsDNA, one strand shown
ERF = biological target: T1, ERF (Homo sapiens, UniProt P50548 1-548)
T1 sequence: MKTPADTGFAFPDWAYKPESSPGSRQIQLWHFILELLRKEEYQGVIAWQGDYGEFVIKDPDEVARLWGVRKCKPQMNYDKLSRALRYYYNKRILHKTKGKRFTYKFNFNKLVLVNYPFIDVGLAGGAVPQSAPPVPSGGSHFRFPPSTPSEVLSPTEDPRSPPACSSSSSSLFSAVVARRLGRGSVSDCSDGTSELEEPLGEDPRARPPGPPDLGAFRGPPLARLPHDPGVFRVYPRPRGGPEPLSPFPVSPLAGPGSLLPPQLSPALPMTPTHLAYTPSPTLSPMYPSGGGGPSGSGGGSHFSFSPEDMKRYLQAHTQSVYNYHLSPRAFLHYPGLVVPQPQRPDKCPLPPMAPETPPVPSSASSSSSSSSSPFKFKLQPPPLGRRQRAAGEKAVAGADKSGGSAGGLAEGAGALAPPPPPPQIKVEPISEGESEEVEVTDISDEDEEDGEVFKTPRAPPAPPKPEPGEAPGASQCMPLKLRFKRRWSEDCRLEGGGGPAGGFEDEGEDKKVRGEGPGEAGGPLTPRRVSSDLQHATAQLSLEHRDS
Outline: (§1)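 Pools of DNA-barcoded human transcription factors, expressed in yeast as GST fusions on glutathione beads and combined with a tag-only sample, were incubated with 200 nmole of a 16-mer random double-stranded DNA library. Incubation took 30 min at room temperature in Tris/NaCl/DTT/glycerol buffer and was followed by washing, 0.1% formaldehyde crosslinking, proximity ligation (BsaI/T4 ligase, 1 h, 37 °C), PCR amplification and sequencing on an Illumina NextSeq500. Binding signal is the ratio of a hexamer's read frequency for a factor to its frequency for the tag-only sample.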

ETV3L = biological target: T2, ETV3L (Homo sapiens, UniProt Q6ZN32 1-361)
T2 sequence: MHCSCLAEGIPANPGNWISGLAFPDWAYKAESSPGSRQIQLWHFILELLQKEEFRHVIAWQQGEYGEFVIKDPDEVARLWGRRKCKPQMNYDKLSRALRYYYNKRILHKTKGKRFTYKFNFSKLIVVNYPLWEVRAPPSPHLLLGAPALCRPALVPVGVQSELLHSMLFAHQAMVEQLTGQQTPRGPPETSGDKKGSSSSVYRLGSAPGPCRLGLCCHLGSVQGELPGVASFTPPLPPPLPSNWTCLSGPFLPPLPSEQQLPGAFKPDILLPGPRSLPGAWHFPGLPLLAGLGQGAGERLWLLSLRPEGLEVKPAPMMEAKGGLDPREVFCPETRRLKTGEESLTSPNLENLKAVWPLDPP
Outline: as §1

ETS2 = biological target: T3, ETS2 (Homo sapiens, UniProt P15036 1-469)
T3 sequence: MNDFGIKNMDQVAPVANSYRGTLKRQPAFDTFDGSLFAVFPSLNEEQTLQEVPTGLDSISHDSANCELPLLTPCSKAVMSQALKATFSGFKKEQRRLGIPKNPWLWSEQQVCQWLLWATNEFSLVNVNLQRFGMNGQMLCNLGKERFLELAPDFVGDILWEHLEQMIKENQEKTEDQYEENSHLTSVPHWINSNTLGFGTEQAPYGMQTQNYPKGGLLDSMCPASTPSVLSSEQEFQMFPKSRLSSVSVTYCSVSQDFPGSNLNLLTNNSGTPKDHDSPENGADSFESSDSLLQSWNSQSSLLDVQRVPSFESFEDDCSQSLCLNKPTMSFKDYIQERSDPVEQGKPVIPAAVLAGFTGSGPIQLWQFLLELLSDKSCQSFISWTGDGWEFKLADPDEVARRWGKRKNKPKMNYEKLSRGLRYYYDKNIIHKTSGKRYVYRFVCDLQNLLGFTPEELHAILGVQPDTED
Outline: as §1

SPDEF = biological target: T4, SPDEF (Homo sapiens, UniProt O95238 1-335)
T4 sequence: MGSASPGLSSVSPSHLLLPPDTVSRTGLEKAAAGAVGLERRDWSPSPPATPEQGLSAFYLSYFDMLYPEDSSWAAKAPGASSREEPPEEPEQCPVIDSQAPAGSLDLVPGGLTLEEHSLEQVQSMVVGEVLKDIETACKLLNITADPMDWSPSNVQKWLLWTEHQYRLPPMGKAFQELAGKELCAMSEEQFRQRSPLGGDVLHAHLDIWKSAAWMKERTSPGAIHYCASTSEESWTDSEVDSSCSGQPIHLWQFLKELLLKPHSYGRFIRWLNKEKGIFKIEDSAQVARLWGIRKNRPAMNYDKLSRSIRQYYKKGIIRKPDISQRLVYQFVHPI
Outline: as §1

ETV7 = biological target: T5, ETV7 (Homo sapiens, UniProt Q9Y603 1-341)
T5 sequence: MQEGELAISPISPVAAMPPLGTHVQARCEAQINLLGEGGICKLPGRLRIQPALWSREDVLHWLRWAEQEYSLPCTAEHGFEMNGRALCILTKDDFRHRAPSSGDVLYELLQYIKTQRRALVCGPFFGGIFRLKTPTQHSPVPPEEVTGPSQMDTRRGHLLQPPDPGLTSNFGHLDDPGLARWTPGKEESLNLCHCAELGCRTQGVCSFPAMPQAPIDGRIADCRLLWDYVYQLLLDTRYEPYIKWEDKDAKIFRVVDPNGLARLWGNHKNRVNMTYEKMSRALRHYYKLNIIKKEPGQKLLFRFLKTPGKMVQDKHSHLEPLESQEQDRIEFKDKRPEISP
Outline: as §1

ELF5 = biological target: T6, ELF5 (Homo sapiens, UniProt Q9UKW6-2 1-255)
T6 sequence: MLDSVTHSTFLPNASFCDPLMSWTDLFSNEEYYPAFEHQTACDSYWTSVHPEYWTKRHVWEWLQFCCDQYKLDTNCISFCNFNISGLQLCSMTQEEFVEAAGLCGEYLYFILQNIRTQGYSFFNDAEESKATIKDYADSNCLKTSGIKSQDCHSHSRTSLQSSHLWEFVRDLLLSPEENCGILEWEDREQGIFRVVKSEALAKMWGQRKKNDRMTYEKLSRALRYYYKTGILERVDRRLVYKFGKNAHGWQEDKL
Outline: as §1

ETV3 = biological target: T7, ETV3 (Homo sapiens, UniProt P41162-2 1-143)
T7 sequence: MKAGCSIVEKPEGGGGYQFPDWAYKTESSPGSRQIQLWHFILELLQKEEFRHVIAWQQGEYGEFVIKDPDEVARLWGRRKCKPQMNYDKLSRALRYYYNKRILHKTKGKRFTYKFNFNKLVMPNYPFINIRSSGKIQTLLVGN
Outline: as §1

ETV6 = ETV6 (Homo sapiens, UniProt P41212 1-452)
ETV6, sequence (P41212 whole entry): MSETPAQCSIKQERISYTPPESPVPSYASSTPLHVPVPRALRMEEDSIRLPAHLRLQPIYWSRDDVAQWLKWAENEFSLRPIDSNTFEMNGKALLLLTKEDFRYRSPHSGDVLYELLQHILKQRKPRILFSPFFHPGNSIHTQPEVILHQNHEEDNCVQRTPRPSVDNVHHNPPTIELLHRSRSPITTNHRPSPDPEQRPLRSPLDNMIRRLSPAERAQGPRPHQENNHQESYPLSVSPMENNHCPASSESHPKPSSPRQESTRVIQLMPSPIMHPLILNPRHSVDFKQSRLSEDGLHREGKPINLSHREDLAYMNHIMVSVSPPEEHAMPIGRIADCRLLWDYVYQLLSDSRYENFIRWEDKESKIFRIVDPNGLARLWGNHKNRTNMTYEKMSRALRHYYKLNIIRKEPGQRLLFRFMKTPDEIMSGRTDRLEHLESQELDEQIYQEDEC
Outline: as §1

Row | Sequence | binding signal (ERF) | binding signal (ETV3L) | binding signal (ETS2) | binding signal (SPDEF) | binding signal (ETV7) | binding signal (ELF5) | binding signal (ETV3) | binding signal (ETV6)
1 | TTAACG | 1.15 fold enrichment (6-mer frequency, TF over GST control) | 1.17 fold enrichment (6-mer frequency, TF over GST control) | 1.23 fold enrichment (6-mer frequency, TF over GST control) | 1.23 fold enrichment (6-mer frequency, TF over GST control) | 1.13 fold enrichment (6-mer frequency, TF over GST control) | 1.14 fold enrichment (6-mer frequency, TF over GST control) | 1.16 fold enrichment (6-mer frequency, TF over GST control) | 1.17 fold enrichment (6-mer frequency, TF over GST control)
2 | TGATGC | 1.48 fold enrichment (6-mer frequency, TF over GST control) | 1.61 fold enrichment (6-mer frequency, TF over GST control) | 1.58 fold enrichment (6-mer frequency, TF over GST control) | 1.45 fold enrichment (6-mer frequency, TF over GST control) | 1.54 fold enrichment (6-mer frequency, TF over GST control) | 1.52 fold enrichment (6-mer frequency, TF over GST control) | 1.67 fold enrichment (6-mer frequency, TF over GST control) | 1.52 fold enrichment (6-mer frequency, TF over GST control)
3 | CATACT | 1.3 fold enrichment (6-mer frequency, TF over GST control) | 1.33 fold enrichment (6-mer frequency, TF over GST control) | 1.32 fold enrichment (6-mer frequency, TF over GST control) | 1.23 fold enrichment (6-mer frequency, TF over GST control) | 1.28 fold enrichment (6-mer frequency, TF over GST control) | 1.27 fold enrichment (6-mer frequency, TF over GST control) | 1.36 fold enrichment (6-mer frequency, TF over GST control) | 1.26 fold enrichment (6-mer frequency, TF over GST control)
4 | GACCTT | 1.5 fold enrichment (6-mer frequency, TF over GST control) | 1.64 fold enrichment (6-mer frequency, TF over GST control) | 1.49 fold enrichment (6-mer frequency, TF over GST control) | 1.66 fold enrichment (6-mer frequency, TF over GST control) | 1.41 fold enrichment (6-mer frequency, TF over GST control) | 1.62 fold enrichment (6-mer frequency, TF over GST control) | 1.5 fold enrichment (6-mer frequency, TF over GST control) | 1.5 fold enrichment (6-mer frequency, TF over GST control)
5 | CTAATC | 1.31 fold enrichment (6-mer frequency, TF over GST control) | 1.34 fold enrichment (6-mer frequency, TF over GST control) | 1.32 fold enrichment (6-mer frequency, TF over GST control) | 1.34 fold enrichment (6-mer frequency, TF over GST control) | 1.41 fold enrichment (6-mer frequency, TF over GST control) | 1.33 fold enrichment (6-mer frequency, TF over GST control) | 1.32 fold enrichment (6-mer frequency, TF over GST control) | 1.35 fold enrichment (6-mer frequency, TF over GST control)
6 | TTATCT | 1.23 fold enrichment (6-mer frequency, TF over GST control) | 1.44 fold enrichment (6-mer frequency, TF over GST control) | 1.35 fold enrichment (6-mer frequency, TF over GST control) | 1.24 fold enrichment (6-mer frequency, TF over GST control) | 1.15 fold enrichment (6-mer frequency, TF over GST control) | 1.22 fold enrichment (6-mer frequency, TF over GST control) | 1.28 fold enrichment (6-mer frequency, TF over GST control) | 1.25 fold enrichment (6-mer frequency, TF over GST control)
7 | AATTAT | 1.15 fold enrichment (6-mer frequency, TF over GST control) | 1.26 fold enrichment (6-mer frequency, TF over GST control) | 1.27 fold enrichment (6-mer frequency, TF over GST control) | 1.24 fold enrichment (6-mer frequency, TF over GST control) | 1.23 fold enrichment (6-mer frequency, TF over GST control) | 1.24 fold enrichment (6-mer frequency, TF over GST control) | 1.28 fold enrichment (6-mer frequency, TF over GST control) | 1.2 fold enrichment (6-mer frequency, TF over GST control)
8 | ACGAAA | 1.34 fold enrichment (6-mer frequency, TF over GST control) | 1.13 fold enrichment (6-mer frequency, TF over GST control) | 1.15 fold enrichment (6-mer frequency, TF over GST control) | 1.18 fold enrichment (6-mer frequency, TF over GST control) | 1.23 fold enrichment (6-mer frequency, TF over GST control) | 1.09 fold enrichment (6-mer frequency, TF over GST control) | 1.03 fold enrichment (6-mer frequency, TF over GST control) | 1.13 fold enrichment (6-mer frequency, TF over GST control)
